In the library only some 5.4% were active in any assay of this set; here they are far more common.
Granule exo inh – lytic granule exocytosis inhibition; TALL-104 LAMP-1 surface exposure, flow cytometry; cells stimulated with thapsigargin and PMA; inhibition, % at 10 µM; 360,000 tested, 0.66% active; AID 651702;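 active = inhibition above about 55%, limit read from the data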
GASC-1 inh – human JMJD2C demethylase inhibition; Q9H3R0; GST-JMJD2C(1-420) H3K9me3 demethylation, DELFIA europium; inhibition, % at 2.35 µM; 330,000 tested, 0.069% active; AID 2099;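 active = more than half of a compound's replicate wells show inhibition beyond 50%, single wells judged on their own value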;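 also: signal counts dimethyl H3K9 product captured on neutravidin plate; 0% = median of DMSO wells and 100% = 0.3 times that DMSO median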
SMARCA2 act – SMARCA2 function activation, primary screen; MG213 cells, MMTV-luciferase reporter, dexamethasone, overnight; activation, % at 9.1 µM; 370,000 tested, 1% active; in the data active = activation above about 7.8%;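 also: 0% = vehicle wells and 100% = reference activator wells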
ALR inh – blocks human ALR sulfhydryl oxidase activity; purified ALR, DTT oxidation, H2O2 HRP-luminol luminescence; inhibition, % (test concentration not listed); P55789; AID 485317; 290,000 tested, 3.8% active;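 active = mean replicate inhibition above about 79%, with every replicate also reaching it, limit read from the data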
Target sequence (P55789 whole entry, looked up): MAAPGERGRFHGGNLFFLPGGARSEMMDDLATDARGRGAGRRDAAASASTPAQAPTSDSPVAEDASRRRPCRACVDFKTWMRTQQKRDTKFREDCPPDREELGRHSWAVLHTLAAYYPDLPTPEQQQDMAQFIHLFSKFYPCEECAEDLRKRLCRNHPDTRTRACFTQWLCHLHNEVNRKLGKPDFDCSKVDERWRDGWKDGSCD
M18AAP inhibitor – blocks P. falciparum M18 aspartyl aminopeptidase | recombinant PfM18AAP, H-Glu-NHMec fluorogenic cleavage | inhibition, % at 7.35 µM | 290,000 tested, 1.2% active | AID 1822;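 active = inhibition above the campaign mean inhibition over all tested compounds plus 3 SD, cut at about 28% in these data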;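 also: 0% = plate median of test compound wells and 100% = 2 mM ZnCl2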
beta cell repl – MIN6 beta-cell proliferation induction. MIN6 cells proliferation, ATPlite luminescence, 48 h; cells starved in 0.2% serum; 100% = growth in 10% serum. proliferation, % at 10 µM. 330,000 tested, 0.29% active;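 active = compounds whose signal lies at least 3.5 SD above the mean of all wells on their plate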;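 also: 0% = DMSO-treated cells in low-serum medium and 100% = 10% serum control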
* hit, by the source's call; . = no result shown.

SMILES	Granule exo inh	GASC-1 inh	SMARCA2 act	ALR inh	M18AAP inhibitor	beta cell repl
O=C1N(c2ccccc2)CC2CC(c3ccccc3)N3CCCC123 (configuration not stated)	.	.	-3	.	.	.
Cc1c(N=Cc2ccc[nH]2)c(=O)n(-c2ccccc2)n1C	4	-13	-3	97*	-3	-2
c1ccc2c(CNc3ccc(CNc4ncn[nH]4)cc3)cccc2c1	-2	18	0	3	17	-1
COc1ccccc1Cc1c(-c2cccc(Br)c2)nc2c(C)cc(Br)cn12	0	.	-2	.	.	.
Cc1cccc(N2CCN(C(=O)c3ccc(CS(=O)(=O)c4ccccc4C)o3)CC2C)c1 (configuration not stated)	5	36	-4	95*	2	-5
O=C(CSc1nnc(-c2ccccn2)n1-c1ccccc1)Nc1ccccc1-c1ccccc1	.	.	-6	.	.	.
O=[N+]([O-])c1ccc(Sc2cccc[n+]2[O-])c2nonc12	96*	-9	-13	.	13	.
COC(=O)[C@]1(CNS(=O)(=O)c2ccc(F)cc2)CC(=O)N(C)[C@@H]1c1ccccc1	.	.	-1	.	.	.
Oc1cccc(Nc2nc(NCC3CCCO3)c3ccccc3n2)c1 (configuration not stated)	-3	1	.	100*	3	-6
CCOC(=O)C1CCN(C(=O)C2(NC(=O)NC3CCCCC3)CCCCC2)CC1	2	4	0	.	-15	-1
O=C(NCC1COCCO1)C1CCN(S(=O)(=O)c2cccs2)CC1 (configuration not stated)	.	.	-2	.	.	.
C[C@@H]1CCCCO[C@H](CN(C)Cc2ccc3c(c2)OCO3)[C@@H](C)CN([C@H](C)CO)C(=O)c2cc(NC(=O)c3ccccc3)ccc2O1	4	.	-2	.	.	.
COc1cc(CC2COC(=O)C2(O)Cc2ccc(O)c(OC)c2)ccc1O (configuration not stated)	-1	-22	-3	87*	.	-3
Cn1c(SCC(=O)NCC2CCCO2)ncc(C(=O)Nc2ccc(Cl)cc2)c1=O (configuration not stated)	0	10	2	20	.	-7
O=C(CN1C(=O)C2(OCCCO2)c2ccccc21)NCc1ccc(F)cc1	.	.	-4	.	.	.
COc1ccc(S(=O)(=O)CCC(=O)N2CCN(c3ccc(C(C)=O)cc3)CC2)cc1	0	-2	0	-4	-5	1
CCCCNC(=O)C[C@H]1C[C@@]2(C(=O)OC)C(=C[C@H](C(C)C)O[C@@H]2C2CC2)N(Cc2ccc3c(c2)OCO3)C1=O	.	.	-4	.	.	.
CC1(C)Cc2nc(-c3ccccc3)nc(NNC(=O)c3ccco3)c2CO1	-2	3	3	97*	10	5
Cc1cc(N2CCN(CC(C)(C)O)C[C@@H]2C)ccc1N1CCN(Cc2ccccc2)[C@H](C)C1	.	.	6	.	.	.
CCCN1C(=O)S/C(=C\c2ccc(N3CCOCC3)cc2C)C1=O	.	.	.	.	1	.
COc1nc(NCC(C)C)nc(Oc2ccc(=O)n(-c3ccccc3)n2)n1	3	-10	-1	79*	-9	6
Cc1noc(C)c1C(=O)N1CCN(c2ccccc2O)CC1	16	5	-4	99*	.	-3
COc1cc(NC(C)CCc2ccccc2)cc(OC)c1OC (configuration not stated)	45	-2	0	88*	12	-1
COc1cc(-c2nc3ccccn3c2/N=C/c2ccc(F)cc2)ccc1O	3	0	0	95*	23	-5
Nc1cccc(Nc2ncnc3ccccc23)c1	-7	-6	-3	99*	0	0
SMILES	Granule exo inh	GASC-1 inh	SMARCA2 act	ALR inh	M18AAP inhibitor	beta cell repl
CCCCN(CCCNC(=O)c1c(C)cc(=O)oc1C)c1ccccc1	1	-5	0	99*	-9	-1
CCc1c(C)[nH]n(-c2nc(-c3ccccc3)cs2)c1=O	-3	-11	3	97*	12	2
NC(=O)N/N=C/c1cn(-c2ccccc2)nc1-c1cccnc1	.	-2	.	2	-3	-2
COc1ccc(-c2nc(CSCC(=O)N3CCc4ccccc43)c(C)o2)cc1OC	-1	-4	-3	99*	-8	3
CC(C)(c1ccccc1)c1ccc(OCC2CO2)cc1 (configuration not stated)	56*	2	-2	-19	-18	0
COc1ccccc1CNc1cc(C)ccc1C	3	-5	-1	83*	-3	-4
Cc1cccc(-n2c(=S)[nH]c3c(oc4ccccc43)c2=O)c1	-1	-4	-2	90*	3	.
CCNC(=O)N(C)[C@H]1C[C@H]2c3[nH]c4cccc(-c5cccc(F)c5)c4c3CCN2C(=O)[C@H]1[C@H](C)O	.	.	2	.	.	.
O=C(CCC(=O)Nc1ccc(Br)cc1)N/N=C/c1ccc(O)cc1	-18	1	-2	20	-6	-2
CO[C@H]1C=CO[C@@]2(C)Oc3c(C)c(O)c4c(O)c(c5c(nc6cc(C)ccn65)c4c3C2=O)NC(=O)C(C)=CC=C[C@H](C)[C@H](O)[C@@H](C)[C@@H](O)[C@@H](C)[C@H](OC(C)=O)[C@@H]1C	.	-18	.	.	48*	-3
COc1cccc(-c2n[nH]c(=S)n2Cc2ccco2)c1OC	0	1	.	87*	9	1
O=C(NCCCO)Nc1ccc2nc(-c3ccco3)c(-c3ccco3)nc2c1	.	.	.	-21	10	1
CCCCNC(=O)c1ccc(CS(=O)(=O)c2ccc(C)cc2)o1	1	-15	0	79*	-22	-3
CC(NCc1ccc(N(C)C)cc1)C1CC2CCC1C2 (configuration not stated)	-3	-2	-4	98*	5	-3
Cc1cc(C(=O)N2CCCC(C(=O)c3cccc(C(F)(F)F)c3)C2)n[nH]1 (configuration not stated)	0	4	-2	2	10	-4
COc1ccc(NC2CCCN(C(=O)CCc3cccc(F)c3)C2)cc1 (configuration not stated)	37	9	-2	99*	8	-4
Cc1ccc(Cc2c(-c3cccc(Br)c3)nc3ccc(C)cn23)cc1	.	.	6	.	.	.
CC(C)C[C@H]1CN([C@@H](Cc2ccccc2)CN2CCC[C@H]2CN2C(=O)C(=O)NC[C@@H]2Cc2ccccc2)C(=O)C(=O)N1CC1CCCCCC1	.	.	0	.	.	.
Cc1ccccc1CSc1nccn1-c1ccccc1	19	14	0	99*	-3	2
Cc1cccc(N2CCN(C(=S)Nc3ccc4nc(N5CCN(C)CC5)cc(C)c4c3)CC2)c1C	63*	-1	1	.	1	.
O=C(NC(=S)Nc1cccnc1)c1ccccc1	-1	-12	3	17	-6	0
COc1ccc(CN2C/C(=C/C3=CCCCC3)N(C(=O)OCc3ccccc3)C2=N)c(OC)c1	.	.	0	.	.	.
CCCCn1nnnc1SCC(=O)Nc1ccc(N(C)C)cc1	0	-12	-1	99*	5	0
COC(=O)c1c(C)[nH]c(C(=O)OC(C)C(=O)NC2CCCCC2C)c1C (configuration not stated)	1	.	-5	.	.	.
CCCCC[C@@H](C)N1C[C@@H](COCc2ccccc2)Oc2cc(N3CCC[C@@H]3COC)ccc2S1(=O)=O	13	.	-1	.	.	.
CCO[C@@H]1OC(C(=O)NC2CC2)=C[C@H](c2csc3ccccc23)[C@H]1CCCO	0	7	0	-18	-3	2
Cc1cccc(Cn2cc(CN3CC(N(C)CCOC(=O)c4cc(C)cc(C)c4)CS3(=O)=O)nn2)c1 (configuration not stated)	.	.	0	.	.	.
CCn1c2ccccc2nc2cc3c(cc21)c(Cl)c(=O)c1ccccc13	119*	.	-2	.	.	.
